Here are results for 40 compounds from PubChem BioAssay (NCI).

SMILES strings stand for the structures. About 83,000 compounds went through this panel and 20% of them were active in at least one assay; those are over-represented in the sample as a whole.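 Method: cells in 96-well plates; compound added at one concentration; 48 h incubation; percent growth measured; values under 10 scored active.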 Unmarked numbers belong to inactive results. Activity calls are given as the source filed them.

In the assay the test system is HL-60(TB) leukemia. Kind of assay: NCI-60 one-dose screen, 48 h (100 = growth as untreated, 0 = no growth, -100 = all killed). The settings on record: 10 µM unless noted.
Regarding `Clc1ccc(/C=C/c2nc(Nc3ccc(Cl)cc3)c3ccccc3n2)cc1`, the growth was 102%.

For `C[N+]1=C(/C=C/c2ccccc2Cl)C(C)(C)c2ccccc21`, the growth is 53.5%.

Turning to `CC1C(=O)CCCC1=O`, the growth is 118%. In the case of `COc1ccc(C(=O)CCC(=O)O)cc1`, the growth was 98.6%. As for `S=c1[nH]nc(CSc2ncnc3c2c(-c2ccccc2)cn3-c2ccc(Cl)cc2)o1`, the figure is 101%.

Take `CCCCCCCCNC(=O)C(C)C`: the growth is 99.7%. The same measure for `C/C(=N\Nc1ccc(Cl)cn1)c1ccc2ccccc2n1`: -15.3% (active). As for `O=C(CN1C=NC2C(N3CCOCC3)=NC=NC21)c1ccc(Br)cc1` (stereo not given), the figure is 102%; as for `COc1ccc(C(=O)/C=C/c2ccc(C)cc2)cc1OC`, 58.4%; as for `O=S(=O)(Nc1ccccc1Cl)c1ccc(-c2cnc(C3CC3)o2)cc1`, 7.9% (active). As for `CN1C(=O)C(C2=NNC(c3ccccc3C(=O)O)C2)C(=O)N(C)C1=O` (stereo not given), the figure is 95.5%. With `CN1CCN(Cc2ccc(NC(=O)c3cncc(C#Cc4cnc(N)c5ccncc45)c3)cc2C(F)(F)F)CC1`, the growth is -9.61% (active).

Regarding `Cc1ccc(/C=C2/C(=O)N(C)c3ccc(S(=O)(=O)Nc4ccc(C(C)(C)C)cc4)cc32)s1`, the growth was 97%. `O=[N+]([O-])c1ccc(-c2cc3c(Nc4ccc(Cl)c(C(F)(F)F)c4)ncnc3s2)cc1`: the growth was -41.3% (active). As for `NC(=S)N/N=C/c1cn(-c2ccccc2)nc1-c1cc2ccccc2oc1=O`, the figure is 20.4%; as for `CC(=O)Oc1cc(C)c(OC(C)=O)c(C)c1C`, 101%. As for `CCc1cccc(CC)c1N1C(=O)C=CC1=O`, the figure is -7.6% (active). As for `Cc1cc(C(=O)Nc2cc(Nc3ncccc3-c3ncnc4nc[nH]c34)ccc2F)cc(C(C)(C)C#N)c1`, the figure is 26.4%; as for `Nc1c(C(=O)Nc2ccncc2)sc2nc3c(cc12)CCCCC3`, 55.5%. On to `CN(C)CC(O)c1ccc(/C=C/c2ccc(Cl)cc2)cc1` (stereo not given), for which the growth is -43.6% (active). Take `CCN1CCN(c2ccc(Nc3cc(-c4cccnc4Nc4c(Cl)c(OC)cc(OC)c4Cl)ncn3)cc2)CC1`: the growth was 56%. As for `O=C(Nc1ccccc1)c1cc2ccccc2s1`, the figure is 61.6%. The same measure for `O=C1NCCN1/N=C/c1c(Cl)n(Cc2ccc(Cl)cc2)c2ccccc12`: 74.4%; for `CCN(c1cc(-c2ccc(CN3CCC(/C=C/S(=O)(=O)c4ccccc4)CC3)cc2)cc(C(=O)NCc2c(C)cc(C)[nH]c2=O)c1C)C1CCOCC1`: 23.4%; for `O=C(Nc1ccc(C(=O)Nc2ccc(C3=NCCCN3)cc2)cc1)Nc1ccc(C2=NCCCN2)cc1`: 44.2%. The same measure for `CCCCCCCOc1cccc(/C=C2/C(=O)N=C3SCCCN32)c1`: 95.2%; for `CC(=O)OC[C@]12CC[C@@H](C(=O)CBr)[C@@H]1[C@H]1CC[C@@H]3[C@@]4(C)CC[C@H](OC(C)=O)C(C)(C)[C@@H]4CC[C@@]3(C)[C@]1(C)CC2`: 63.8%; for `COc1cc(NC(N)=NCC(C)(C)COc2ccc(C(F)(F)F)cc2)cnc1C#N`: 24.7%. Take `c1ccc2c(-c3nc(-c4c[nH]c5ccncc45)cs3)c[nH]c2c1`: the growth was 45.9%.

Consider `Cc1ccc(Cl)cc1NC(=O)c1cc2ccccc2cc1O`, for which the growth was -49.5% (active).

Consider `CCCNS(=O)(=O)c1ccc(Cl)cc1`, for which the growth was 105%. The same measure for `CCCCCCCCCCCCCCCCCC1=NCCN1CCNC(C)=O`: 79.2%; for `Oc1ccc(Cl)cc1Cc1cc(Cl)cc(Cl)c1O`: -11.1% (active); for `CCOC(=O)Cn1c(-c2nonc2NC(=O)c2ccccc2F)nc2ccccc21`: 35.1%. As for `Cc1cccc2cc(/C=C/C(=O)/C=C/c3ccc(Cl)cc3)c(=O)[nH]c12`, the figure is 44.2%. As for `Clc1ccc(-c2cn3ccsc3n2)c(Cl)c1Cl`, the figure is 85.7%. With `O=C(Nc1ccc(N=Cc2ccccc2O)cc1)NC1C=c2ccccc2=CC1` (stereo not given), the growth was 79.4%. As for `C#CCCCCCCC[C@@H]1OC(=O)[C@H]([C@@H](C)CC)NC(=O)[C@H]([C@@H](C)CC)NC(=O)CC(=O)[C@@H]1C`, the figure is 103%; as for `COc1ccc(NC(=O)c2ccc(/C=C/C(=O)c3ncc[nH]3)cc2)cc1`, 33.6%. Regarding `FCc1nc2nc(Cl)c(Cl)nc2[nH]1`, the growth is 102%.
